The results in this text go back to article PMC4336329 (PLoS ONE, 2015).

The structures appear in SMILES notation. About 14,000 (4.5%) of roughly 310,000 compounds showed an effect of 50% or more. Effects have a minus sign here. This excerpt belongs to a sample that is enriched for strong results.
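Note: peak tail current of the secondary pulse compared with the same well before compound.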

The target in this assay is human ether-à-go-go-related gene (hERG) potassium channel (human, UniProt Q12809). The assay can be described thus: primary screen, population patch clamp on CHO cells stably expressing hERG; higher = less effect of the substance.
human ether-à-go-go-related gene (hERG) potassium channel, sequence (Q12809 whole entry, looked up): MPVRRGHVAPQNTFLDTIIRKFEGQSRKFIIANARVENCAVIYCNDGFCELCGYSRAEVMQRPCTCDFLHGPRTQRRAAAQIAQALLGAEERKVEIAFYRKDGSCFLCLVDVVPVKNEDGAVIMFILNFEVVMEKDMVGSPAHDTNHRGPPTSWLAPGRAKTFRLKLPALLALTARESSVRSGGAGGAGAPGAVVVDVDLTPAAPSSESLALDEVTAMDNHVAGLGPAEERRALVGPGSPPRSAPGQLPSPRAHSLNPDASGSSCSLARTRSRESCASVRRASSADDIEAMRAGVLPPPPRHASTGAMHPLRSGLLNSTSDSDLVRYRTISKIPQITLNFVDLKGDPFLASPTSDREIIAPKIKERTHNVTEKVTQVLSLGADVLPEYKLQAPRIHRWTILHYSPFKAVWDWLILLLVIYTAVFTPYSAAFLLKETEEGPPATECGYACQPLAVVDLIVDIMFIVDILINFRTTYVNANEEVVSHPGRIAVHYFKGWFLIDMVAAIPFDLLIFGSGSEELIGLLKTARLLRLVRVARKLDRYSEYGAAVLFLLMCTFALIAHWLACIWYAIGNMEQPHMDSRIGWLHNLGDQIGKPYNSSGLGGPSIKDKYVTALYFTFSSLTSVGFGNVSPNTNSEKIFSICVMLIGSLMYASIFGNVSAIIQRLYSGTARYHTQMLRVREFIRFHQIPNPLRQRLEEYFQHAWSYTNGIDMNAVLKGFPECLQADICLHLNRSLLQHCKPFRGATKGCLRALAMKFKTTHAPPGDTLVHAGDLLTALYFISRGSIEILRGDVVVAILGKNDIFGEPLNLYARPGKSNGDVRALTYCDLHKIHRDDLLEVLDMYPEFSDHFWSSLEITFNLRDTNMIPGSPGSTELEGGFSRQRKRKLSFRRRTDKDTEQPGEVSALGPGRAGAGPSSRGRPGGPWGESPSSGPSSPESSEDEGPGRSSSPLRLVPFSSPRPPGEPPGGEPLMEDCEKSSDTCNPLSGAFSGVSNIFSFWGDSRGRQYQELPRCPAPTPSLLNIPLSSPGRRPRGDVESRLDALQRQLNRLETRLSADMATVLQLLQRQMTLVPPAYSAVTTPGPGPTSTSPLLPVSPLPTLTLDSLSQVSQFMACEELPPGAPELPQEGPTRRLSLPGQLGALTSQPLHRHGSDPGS
For `CN1CCN(Cc2nc3ccccc3n2C)CC1CCO` (stereo not drawn), the “hERG current change (%, negative = inhibition) at 10uM” value was 3.83%.
In the case of `CC(C)n1c(=O)c(C=Nc2ccc(F)cc2)c(O)n(Cc2ccco2)c1=O`, the “hERG current change (%, negative = inhibition) at 10uM” value amounted to -19.7%.
As for `COc1ccc(-n2nc(C(=O)N3CCC(N4CCCCC4)CC3)c3c4ccccc4n(C)c3c2=O)cc1`, the figure is 7.1%.
As for `O=C(Nc1ccccc1N1CCOCC1)c1ccc(Br)o1`, the figure is 1.26%; as for `CC(=O)N1CCN(c2ncnc3sc(-c4ccccc4)cc23)CC1`, -44.4%.
As to `O=C(Nc1ccc(Br)cc1)N1CCCC(O)C1` (stereo not drawn), the “hERG current change (%, negative = inhibition) at 10uM” value was 6.54%.
As for `S=c1[nH]nc(COc2ccc(Cl)cc2Cl)n1-c1ccccc1`, the figure is 19.1%.
Take `CCOC(=O)N1CCN(C(=O)c2cn(CC)c3ccc(S(=O)(=O)N(C)C4CCCCC4)cc3c2=O)CC1`: the “hERG current change (%, negative = inhibition) at 10uM” value was found to be -17.3%.
On to `O=C(N/N=C1\CCCc2ccccc21)c1ccc([N+](=O)[O-])cc1Cl`, for which the “hERG current change (%, negative = inhibition) at 10uM” value is -3.01%.
In the case of `Cc1nc2nc(C)c(CCC(=O)O)c(C)n2n1`, the “hERG current change (%, negative = inhibition) at 10uM” value is 8.07%.
In the case of `c1ccc(-c2onc(-c3ccco3)c2-c2ccc3c(c2)OCO3)cc1`, the “hERG current change (%, negative = inhibition) at 10uM” value was found to be 2%.
For the compound `CCOc1ccc(OCC)c(NC(=O)C2CCCN2S(=O)(=O)c2cccc3cccnc23)c1` (stereo not drawn), the “hERG current change (%, negative = inhibition) at 10uM” value is listed as -4.43%.
As for `O=C(c1cccc(S(=O)(=O)N2CCOCC2)c1)N(CCO)Cc1ccccc1`, the figure is -19.8%; as for `C=CCn1c(SCC(=O)Nc2cc(C)ccc2C)nnc1-c1cnccn1`, -14.4%.
Regarding `CCC(C)C(NC(=O)OCc1ccccc1)C(=O)NCC(c1ccccc1)N(C)C` (stereo not drawn), the “hERG current change (%, negative = inhibition) at 10uM” value was -7.1%.
With `O=C(CSc1nnc(-c2ccncc2)n1Cc1ccco1)N1c2ccccc2Sc2ccc(Cl)cc21`, the “hERG current change (%, negative = inhibition) at 10uM” value was -2.92%.
Take `COc1cccc(NC(=S)NCc2cccnc2)c1`: the “hERG current change (%, negative = inhibition) at 10uM” value turned out to be 8.76%.
On to `COc1ccc2[nH]c3c(=O)n(CCCCC(=O)NCCC(C)C)c(=S)[nH]c3c2c1`, for which the “hERG current change (%, negative = inhibition) at 10uM” value turned out to be 16.3%.
Turning to `O=C(NC1CCN(Cc2ccccc2)CC1)C1CCN(S(=O)(=O)c2ccccc2)CC1`, the “hERG current change (%, negative = inhibition) at 10uM” value was determined as -28.8%.
For `O=[N+]([O-])c1ccc(O)c(/C=N/n2c(-c3ccccc3)n[nH]c2=S)c1`, the “hERG current change (%, negative = inhibition) at 10uM” value is 17.9%.
As to `CCN1CCc2c(sc(NC(=O)c3ccc4ccccc4c3)c2C(N)=O)C1.Cl`, the “hERG current change (%, negative = inhibition) at 10uM” value is 7.59%.
With `CN(Cc1ccccc1)CC(O)COc1ccc(CNCc2nccn2C)cc1` (stereo not drawn), the “hERG current change (%, negative = inhibition) at 10uM” value was -72.5%.
As for `Cl.Nc1nonc1C(=O)NCCNCc1cc(Br)ccc1OCc1ccc(F)cc1`, the figure is -38.2%; as for `CCC(=O)c1ccc(OCC(O)CN2CCN(c3ccc(F)cc3)CC2)cc1` (stereo not drawn), -26.8%; as for `COC(=O)c1ccc(NC(=S)NC2CCCCC2)cc1`, 1.13%.
Take `CC(=O)Nc1ccc(NC(=O)c2cc(=O)c3cc(C)c(C)cc3o2)cc1`: the “hERG current change (%, negative = inhibition) at 10uM” value is reported as 24.6%.
For `CC(C)(C)OC(=O)N1CCC(c2c(C(=O)O)cnn2-c2ccccc2)CC1`, the “hERG current change (%, negative = inhibition) at 10uM” value is on record as 11%.
Regarding `CCN(C(=O)COC(=O)c1ccc(Cl)cc1N)C1CCCCC1`, the “hERG current change (%, negative = inhibition) at 10uM” value is reported as -9.34%.
The result for `CN(C(=O)COC(=O)c1ccccc1C(=O)N1CCN(c2ccccc2)CC1)c1ccccc1` reads -17%; that for `O=C(Nc1ccccc1C(=O)NCCCN1CCOCC1)c1ccccc1`, 6.8%.
The result for `O=C(N/N=C/c1cn[nH]c1-c1ccc(F)cc1)c1ccncc1` reads 6.55%; that for `COc1ccc(Cl)cc1C(=O)Nc1ccc(CN2CCCCC2)cc1`, -52%.
Turning to `CCCNC(=O)c1ccc2c(=O)n3c(-c4ccc(C)cc4)csc3nc2c1`, the “hERG current change (%, negative = inhibition) at 10uM” value is 5.26%.
For `CCOC(=O)c1c(CN2CCCCC2)oc2ccc(OC)cc12`, the “hERG current change (%, negative = inhibition) at 10uM” value was -61.6%.
Take `COCCN(CC(=O)Nc1cccc(C)c1C)C(=O)c1cc(-c2cccs2)nn1-c1ccccc1`: the “hERG current change (%, negative = inhibition) at 10uM” value is 1.14%.
As for `COc1ccc(C(c2nnnn2Cc2ccccc2)N2CCN(C(=O)c3ccco3)CC2)cc1` (stereo not drawn), the figure is -60.6%.
Turning to `CC1CCCN(C(=O)Cc2cn(Cc3cccc(Cl)c3)c3ccccc23)C1` (stereo not drawn), the “hERG current change (%, negative = inhibition) at 10uM” value worked out at -5.42%.
For `CC1=CC(C)(C)N(C(=O)CSc2nnc(N)s2)c2ccccc21`, the “hERG current change (%, negative = inhibition) at 10uM” value was determined as 6.19%.
As for `Cl.O=C1CSC(c2cn(-c3ccccc3)nc2-c2ccc3c(c2)OCCO3)N1CCN1CCOCC1` (stereo not drawn), the “hERG current change (%, negative = inhibition) at 10uM” value turned out to be -21.2%.
With `O=C(NCC1CCCO1)c1ccccc1-c1nc(-c2ccc(F)cc2)no1` (stereo not drawn), the “hERG current change (%, negative = inhibition) at 10uM” value is reported as -31.1%.
With `Cc1cccc(NS(=O)(=O)c2cccc(C(=O)NCC3(N4CCCCC4)CCCCC3)c2)c1`, the “hERG current change (%, negative = inhibition) at 10uM” value is given as -89.9%.
Consider `Clc1ccc(OCCCCCN2CCCC2)c(Br)c1`, for which the “hERG current change (%, negative = inhibition) at 10uM” value is listed as -62.3%.
For the compound `Cc1ccc(NC(=O)C2CCCN2C(=O)NC2CCCCC2)cc1` (stereo not drawn), the “hERG current change (%, negative = inhibition) at 10uM” value came to 8.72%.
The result for `c1ccc(Cc2nc3ccccc3n2Cc2ccccc2)cc1` reads -53.4%; that for `Cc1cccc(C)c1OCC(O)CN1CCc2ccccc2C1.Cl` (stereo not drawn), -64.2%; that for `Cc1cccc(N2CCN(CC(=O)N(C3CCCC3)C3CCS(=O)(=O)C3)CC2)c1C` (stereo not drawn), -13.3%.
As for `Cc1cc(NC(=O)NC(=O)c2ccccc2F)no1`, the figure is 13.7%; as for `CCCCN1C(=O)C(=O)N(CC(=O)Nc2sc(CC)cc2C(=O)OCC)C1=O`, -10%.
On to `CCOC(=O)c1sc(=S)n(-c2ccc(OC)cc2)c1C`, for which the “hERG current change (%, negative = inhibition) at 10uM” value is on record as -51.1%.
As for `Cc1ccccc1Nc1c([N+](=O)[O-])ccc2c1=NC1(CCCCC1)N=2`, the figure is -16.6%; as for `COC(=O)C(=NNc1c(C)n(C)n(-c2ccccc2)c1=O)C(=O)OC`, 9.93%.
Consider `Cc1c(C(=O)N(C)C)c2ccc(Cl)cc2n1O`, for which the “hERG current change (%, negative = inhibition) at 10uM” value worked out at 15.6%.
Consider `O=[N+]([O-])c1cc(Cl)ccc1NCCc1ccccn1`, for which the “hERG current change (%, negative = inhibition) at 10uM” value is reported as -16.8%.
The result for `COc1ccccc1N1CCN(C2CC(=O)N(c3cccc(Br)c3)C2=O)CC1` (stereo not drawn) reads -53.7%.
Regarding `CCc1ccc(NC(=O)CCS(=O)(=O)c2ccc(Cl)cc2)cc1`, the “hERG current change (%, negative = inhibition) at 10uM” value was found to be 6.96%.
For `Cc1cc(N2CCN(c3cccc(C(F)(F)F)c3)CC2)n2nc(C)nc2n1`, the “hERG current change (%, negative = inhibition) at 10uM” value was -61.9%.
The result for `CCN(CC)C(=O)CSc1nnc(-c2ccccc2)c(-c2ccccc2)n1` reads -20.4%.
As to `O=C(CCC(=O)N1CCSc2ccccc21)NC1CCCCC1`, the “hERG current change (%, negative = inhibition) at 10uM” value was found to be -2.55%.
On to `Cc1cc(NC(=O)CSc2nnc(-c3ccco3)n2Cc2ccco2)no1`, for which the “hERG current change (%, negative = inhibition) at 10uM” value is recorded as -24.7%.
On to `CC(=O)Nc1c(C(=O)C2CC2)oc2ccccc12`, for which the “hERG current change (%, negative = inhibition) at 10uM” value is on record as -7%.
The result for `CCOC(=O)N1CCN(S(=O)(=O)c2ccc(C(=O)N(CCN(C)C)c3nc4ccc(CC)cc4s3)cc2)CC1.Cl` reads -51.9%.
As for `Cc1ccc(S(=O)(=O)N2CCN(S(=O)(=O)c3ccc(C)cc3)C2)cc1`, the “hERG current change (%, negative = inhibition) at 10uM” value is on record as -24.9%.
For the compound `CC(C)C(=O)N1CCN(c2ccccc2NC(=O)c2cccc(Cl)c2)CC1`, the “hERG current change (%, negative = inhibition) at 10uM” value is on record as -69.6%.
As to `Cc1ccc(C(=O)Nc2nc3ccccc3s2)s1`, the “hERG current change (%, negative = inhibition) at 10uM” value is recorded as 8.75%.
The result for `Cc1ccc2cc3cc(C(=O)N4CC(C)CC(C)C4)oc3nc2c1` (stereo not drawn) reads 1.38%; that for `COc1ccccc1CNCC(O)(c1ccc(Cl)cc1)c1ccc(Cl)cc1`, -13.7%; that for `S=c1[nH]nc(-c2ccco2)n1/N=C/C=C/c1ccco1`, 13.7%.
Take `CN(CC(=O)Nc1ccc(F)cc1)C(=O)COC(=O)CSc1ccc(F)cc1`: the “hERG current change (%, negative = inhibition) at 10uM” value was found to be -16%.
As for `CCc1cccc(CC)c1NC(=O)/C(C#N)=C/c1ccccc1C(F)(F)F`, the figure is 21.4%; as for `O=C(NC1CCCC1)c1cc(S(=O)(=O)N2CCOCC2)c(Cl)cc1Cl`, -8.15%.
`O=C(Nc1nnc(-c2ccc(Br)cc2)o1)C1=COCCO1`: the “hERG current change (%, negative = inhibition) at 10uM” value is recorded as 3.07%.
In the case of `COc1ccc(-c2cc(C(=O)N3CCN(c4ccccc4OC)CC3)no2)cc1OC`, the “hERG current change (%, negative = inhibition) at 10uM” value was found to be -0.868%.
Turning to `N#Cc1nc(-c2ccc(OCc3ccccc3)cc2)oc1NCc1ccco1`, the “hERG current change (%, negative = inhibition) at 10uM” value came to 7.75%.
Turning to `C/C=C(\C)CN1CCC(n2nccc2NC(=O)CCCc2ccccc2)CC1`, the “hERG current change (%, negative = inhibition) at 10uM” value is listed as -62.9%.
The result for `O=C(c1cc(COc2ccc(F)cc2Cl)on1)N1CCN(c2cnccn2)CC1` reads -46.9%; that for `O=C(COc1ccccc1)NNc1nc2c(F)cccc2s1`, 32.6%; that for `COC(=O)c1ccc(N)cc1O`, 22%.
As for `O=C(c1ccc(Cl)c(S(=O)(=O)N2CCCCC2)c1)N1CCN(Cc2ccccc2)CC1`, the “hERG current change (%, negative = inhibition) at 10uM” value is reported as -59.1%.
Consider `O=C(CNC(=O)Cc1ccccc1)N=Nc1c(O)[nH]c2ccc(Br)cc12`, for which the “hERG current change (%, negative = inhibition) at 10uM” value is listed as 24.7%.
In the case of `COc1ccc(S(=O)(=O)NCc2cccnc2)cc1C(=O)Nc1ccccc1`, the “hERG current change (%, negative = inhibition) at 10uM” value is on record as -47.9%.
With `OCCC1CN(Cc2ccccc2O)CCN1CCc1ccccc1` (stereo not drawn), the “hERG current change (%, negative = inhibition) at 10uM” value was -35.6%.
With `CCCc1cc(=O)oc2cc(C)cc(OC(C)C(=O)NCc3cccnc3)c12` (stereo not drawn), the “hERG current change (%, negative = inhibition) at 10uM” value is on record as -47.3%.
Turning to `NCCNC(=O)c1c(NC(=O)c2ccccc2)sc2c1CCCC2`, the “hERG current change (%, negative = inhibition) at 10uM” value is 15.4%.
As to `CCOC(=O)Cn1cnc2c(cnn2-c2ccc(Cl)cc2)c1=O`, the “hERG current change (%, negative = inhibition) at 10uM” value is -4.32%.
Turning to `Cc1ccc(S(=O)(=O)N2CCCN(C(=O)CNC(=O)c3cccc(C)c3)CC2)cc1`, the “hERG current change (%, negative = inhibition) at 10uM” value is -54.3%.
Take `O=C(NC1CCCCCC1)C1CCN(S(=O)(=O)c2ccc(F)cc2)CC1`: the “hERG current change (%, negative = inhibition) at 10uM” value was 0.579%.
The result for `Cc1ccc(NC(=S)N/N=C/c2ccc([N+](=O)[O-])s2)cc1` reads -3.04%; that for `CCCCN(CCCC)CCCNC(=O)C1CC(c2ccc(C(F)(F)F)cc2)=NO1` (stereo not drawn), -72.3%.
As for `CCN1C(=S)N[C@@H](c2cccs2)C(C(=O)OC)=C1C`, the figure is 4.42%; as for `Fc1ccc(-c2nnc(Cc3nnc(-c4ccc(F)cc4)o3)o2)cc1`, 10.8%.
